Holding throughout (experiment): NCI-60 one-dose screen, 48 h (100 = growth as untreated, 0 = no growth, -100 = all killed)
Conditions in all cases: 10 µM

Test [1] deals with EKVX NSCLC.
The test system of test [2] is SN12C renal.
Test [3] concerns UO-31 renal.
Test [4] has as its system TK-10 renal.
Test [5] deals with ACHN renal.
Test [6] relates to CAKI-1 renal.
In test [7] the test system is CCRF-CEM leukemia.
The test system of test [8] is MOLT-4 leukemia.
In test [9] the test system is SR leukemia.
Test [10] concerns A498 renal.

About 83,000 compounds went through this panel and 20% of them were active in at least one assay; those are over-represented in the sample as a whole.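 Cell lines were cultured in 96-well plates, exposed to a single compound concentration, and assessed for percent growth 48 hours later.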 A number with no mark means an inactive call. Calls of active or inactive are those of the source. How the source made its calls: active means growth percent below 10; inactive means the rest.

`COc1ccc(-c2csc(NC(=O)CSc3nc(C)c(-c4ccccc4)n3Nc3ccccc3)n2)cc1`: the growth in [1] was 38.3%; in test [2], 42.1%; in test [3], 4.89% (active); in test [4], 86.1%; in test [5] it was 59%; in [6] it was 20%. For the same molecule, the growth in [7] was 28.3%; in test [8], 31.1%; in test [9], 40.7%.
As to `Nc1cc2c(cc1Cl)-c1ccc([N+](=O)[O-])cc1/C2=N\O`, the growth is 66% in test [1]; 88.2% in test [2]; 33.3% in test [3]; 48.7% in test [4]; 63.3% in test [5]; 55.6% in test [6]. For the same molecule, the growth in test [7] is 28.7%; in [8] it was 37.9%; in [9], 10.8%.
On to `N#CCCN(NC(=O)OCc1ccccc1)C(=O)OCc1ccccc1`, for which the growth in [1] is 91.8%; in [2], 106%; in test [3] it was 80.7%; in [4], 120%; in [5], 102%; in [6] it was 88.4%. The growth in test [7] is 99%; in test [8], 97.1%; in [9], 107%.
For `CC1(C)CCC(=NNC(N)=S)CC1`, the growth was 90% in test [1]; 105% in test [2]; 83.9% in test [3]; 75.9% in test [4]; 99.7% in test [5]; 96.2% in test [6]. Also, the results for the growth in test [7], in test [8] and in [9] were 30.3%, 99.8% and 116%, respectively.
For the molecule `COc1cc(/C=N/NC(=O)c2ccccc2Nc2cccc(C(F)(F)F)c2)cc(OC)c1OC`, the growth in test [1] is 53.5%; in test [2] it was 57.4%; in [3], 41.4%; in test [4], -18.2% (active); in test [5], 2.47% (active); in test [6], 29.2%. For the same molecule, the growth in test [10] was -13.2% (active); in [8], 28.3%; in [9], -4.43% (active).
On to `CCn1cc(C(=O)O)c(=O)c2cnc(N3CCCC3)nc21`, for which the growth was 93.7% in test [1]; 110% in test [2]; 74.8% in test [3]; 116% in [4]; 100% in test [5]; 85.8% in test [6]. The values for the growth in test [10], in test [8] and in test [9] were 87.6%, 108% and 110%, respectively.
As for `Cc1cc(O)c(C(C)(C)C)cc1Sc1cc(C(C)(C)C)c(O)cc1C`, the growth in test [1] was 40.7%; in test [2] it was 58.2%; in [3] it was 37.5%; in test [4] it was 81%; in [5], 60.7%; in test [6] it was 32.3%. Moreover, the growth is 18.2% in test [7], 1.49% (active) in [8] and -33.1% (active) in test [9].
In the case of `O=C(N/N=C/c1ccccc1O)C(O)(c1ccccc1)c1ccccc1`, the growth was 20% in test [1]; 66.3% in [2]; 23.7% in test [3]; 53.9% in [4]; 35.5% in [5]; 23% in test [6]. Also, the growth in test [7] was 24.7%; in [8], 31.2%; in test [9], 42.6%.
Turning to `O=C1c2ccc3c4c(ccc(c24)C(=O)N1CCNCc1ccccc1)C(=O)N(CCNCc1ccccc1)C3=O`, the growth in test [1] was -65.6% (active); in test [2] it was -47.3% (active); in [3], -59% (active); in test [4], 63.4%; in test [5], 85.4%; in [6], -56.2% (active). Also, the results for the growth in test [8] and in [9] were -9.12% (active) and -8.22% (active), respectively.
With `CCOC(=O)c1ccc(NC(=O)Nc2ncc(Cl)cc2Cl)cc1`, the growth in test [1] is 111%; in test [2], 86.8%; in test [3], 96.4%; in test [4], 108%; in test [5] it was 107%; in [10] it was 91.9%. Also, the results for the growth in [7], in [8] and in test [9] were 81.7%, 93.2% and 95.9%, respectively.
As to `O=C(CC(c1ccccc1)N1CCOCC1)c1ccccc1` (stereo not drawn), the growth is 89.3% in [1]; 88.5% in test [2]; 75.7% in test [3]; 99.7% in test [4]; 103% in test [5]; 98.8% in [6]. The growth in test [7] was 79.6%; in test [8], 82.3%; in test [9], -32.7% (active).
For `Cc1cc(N(CCCNc2ccnc3cc(Cl)ccc23)Cc2ccc3c(c2)OCO3)nc(N2CCOCC2)n1`, the growth in [1] is 66.5%; in test [2] it was 44.7%; in test [3], 3.36% (active); in [4], 13.9%; in [5], 14.3%; in test [10], 54.1%. Further, the growth in test [7] is -8.38% (active); in test [8], -15.9% (active).
For `CN1CCC(CNc2cc(C3(C(=O)Nc4cc(C(=O)Nc5ccc(Cl)c(C(F)(F)F)c5)ccc4F)CC3)ncn2)CC1`, the growth was 46.7% in test [1]; 78.8% in [2]; 7.95% (active) in [3]; 84.5% in test [4]; 20.1% in [5]; 96% in [10]. In addition, the values for the growth in test [7], in [8] and in test [9] were -23.9% (active), -37.5% (active) and -26.7% (active), respectively.
In the case of `S=c1[nH]ccn1-c1c(Cl)cccc1Cl`, the growth in [1] was 103%; in test [2] it was 92.6%; in test [3], 91%; in [4], 112%; in test [5] it was 101%; in test [10], 116%. Also, the growth in test [7] was 76.7%; in test [8] it was 106%; in test [9], 104%.
For the molecule `O=C1C(c2ccccc2)C2C=CC(C2)N1O` (stereo not drawn), the growth in test [1] was 101%; in test [2], 102%; in test [3] it was 68%; in [4], 101%; in test [5] it was 107%; in test [6], 106%. In addition, the results for the growth in [7], in test [8] and in test [9] were 82.6%, 92.5% and 105%, respectively.
Regarding `Nc1nc(Nc2ccccc2)n[nH]1`, the growth is 95.8% in [1]; 101% in [2]; 82.3% in test [3]; 101% in [4]; 89.7% in [5]; 108% in test [10]. Also, the growth in [7] is 97.7%; in test [8], 106%; in test [9], 102%.
For `CCOC(=O)C(NC(=O)C(Cl)Cl)C(O)c1ccccc1` (stereo not drawn), the growth in test [1] is 109%; in test [2], 98.8%; in [3], 97.6%; in test [4] it was 104%; in test [5], 107%; in test [10] it was 99.2%. Moreover, the growth was 150% in [7], 98.3% in [8] and 107% in [9].
For `O=C(Nc1ccc(Cl)c([N+](=O)[O-])c1)Nc1nc2ccccc2s1`, the growth is 76.3% in test [1]; 65.1% in [2]; 83.8% in test [3]; 112% in test [4]; 81.8% in [5]; 85.7% in [10]. Further, the growth in test [7] is 49.2%; in test [8], 79.7%; in test [9], 113%.
Regarding `O=C1C(=O)c2ccccc2C(O)=C1CCCc1ccc(C2CCCCCC2)cc1`, the growth in test [1] is 24.9%; in test [2], 53.4%; in test [3], 24.2%; in test [4], 61%; in [5] it was 38.6%; in [6], -34.2% (active). The growth in test [7] was 34.7%; in [8], 49.2%; in test [9] it was 38%.
As for `O=C(Nc1nc2ccccc2s1)Nc1ccc([N+](=O)[O-])cc1Cl`, the growth is 90.4% in test [1]; 78.8% in [2]; 26.8% in test [3]; 57% in test [4]; 88% in [5]; 106% in [10]. The growth in test [7] was 57.7%; in test [8] it was 91.1%; in [9] it was 48.3%.
Consider `COc1ccc(NC2=NC(C)(CO)CS2)cc1` (stereo not drawn), for which the growth in test [1] was 106%; in test [2] it was 91.1%; in [3], 77.7%; in test [4], 110%; in [5], 96.7%; in test [10] it was 94.2%. In addition, the growth in test [7] is 89.6%; in test [8], 96.7%; in [9], 126%.
As to `CCC1(C(C)C)NC(=O)NC1=O` (stereo not drawn), the growth in test [1] was 99.4%; in [2] it was 88.1%; in [3], 82.1%; in test [4] it was 113%; in test [5], 99.9%; in test [6], 104%. The growth was 92.4% in test [7], 101% in test [8] and 90.2% in test [9].
`CCN1Cc2c(/C=C/c3ccccc3)nc3ccc(OC)cc3c2N(c2cccc(Cl)c2)C1`: the growth in test [1] was 66.9%; in [2], 60.6%; in test [3], 63.8%; in test [4], 101%; in test [5] it was 98%; in [10] it was 85.5%. Further, the figures for the growth in test [7], in [8] and in [9] were 58.6%, 55.4% and 11.7%, respectively.
As for `Cc1ccc(C(=O)Nc2cccc(F)c2)cc1NC(=O)C1(c2ncnc3[nH]ccc23)CC1`, the growth is 91.8% in [1]; 91.2% in test [2]; 51.6% in [3]; 132% in test [4]; 98.8% in test [5]; 105% in [10]. In addition, the growth in test [7] was 87.9%; in [8] it was 72.7%; in test [9], 87.9%.
`Cc1cc(N(CCCNc2ccnc3cc(Cl)ccc23)Cc2cccs2)nc(Cl)n1`: the growth was 48% in test [1]; 58.4% in [2]; 27.8% in test [3]; 50.4% in test [4]; 56.7% in test [5]; 28.5% in test [10]. For the same molecule, the results for the growth in test [7], in test [8] and in [9] were 42%, 11.2% and 0.473% (active), respectively.
As to `CN(C)CCN=c1nc2c(c(N)n1-c1ccccc1)c(=S)n(-c1ccccc1)c(=S)n2-c1ccccc1`, the growth in test [1] is 39.8%; in [2], 52.3%; in [3] it was 3.1% (active); in test [4], 47.7%; in test [5], 28.3%; in test [10] it was 40.3%. Further, the growth in test [7] is -8.26% (active); in test [8] it was 3.92% (active); in [9], 34.7%.
Regarding `N#CSCC1CC(O)(c2ccccc2)CC(c2ccc(Cl)cc2)O1` (stereo not drawn), the growth in test [1] was 54%; in test [2], 23.2%; in test [3] it was 15.1%; in test [4], -5.7% (active); in test [5], 48.3%; in test [6] it was 44.5%. The growth is 15% in test [7], -11.5% (active) in test [8] and 11.4% in test [9].
Turning to `O=C(Cc1csc2nc(-c3ccc(Cl)cc3)cn12)N/N=C/c1ccccc1O`, the growth in [1] was 32.2%; in test [2], 61%; in test [3] it was 27.2%; in [4], 57.1%; in test [5], 26.4%; in test [6], 34.5%. Further, the growth is 20.2% in [7], 10.5% in test [8] and -11.5% (active) in test [9].
For `Cc1ccc(NC(=O)Nc2cccnc2)cc1NC(=O)Nc1cccnc1`, the growth is 82.4% in [1]; 92% in test [2]; 85.3% in test [3]; 92.1% in test [4]; 83.8% in [5]; 90.7% in test [10]. In addition, the growth is 58.2% in test [7], 66.8% in test [8] and 31.3% in test [9].
For the molecule `CCCCCCNC(=O)Oc1ccc(/C(=C(/CC)Cc2ccccc2)c2ccc(OCCN3CCCCC3)cc2)cc1`, the growth in test [1] is 85.1%; in [2], 80.7%; in test [3], 60.4%; in test [4], 93.7%; in test [5], 100%; in [6] it was 96.9%. The growth in [7] is 66.7%; in test [8] it was 55.2%; in test [9], 0.769% (active).

The record behind these values is PubChem BioAssay (NCI).
